DT40 TDP1 no CPT = qHTS for Inhibitors of human tyrosyl-DNA phosphodiesterase 1 (TDP1): qHTS in cells in absence of CPT; DT40 Tdp1-/- hTDP1 cells, no CPT, ATP luminescence, 48 h; Potency, µM (highest dose often 46.2 µM), inactives show top-dose activity change, negative = growth inhibition, hits mostly inhibitors; 420,000 tested, 15% active; AID 686978, 2013; also: potency is read from the fitted curve at half-maximal effect; nearly all actives have a fitted effect of over 55% in size
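Cells were dispensed at 400 per well, compounds added by pin tool, plates incubated ≥48 hr at 37 °C, then CellTiter-Glo added for 30 min at room temperature before luminescence reading. Line: DT40 Tdp1-/- complemented with hTDP1; camptothecin omitted.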
HT1080-NT tox = qHTS for induction of synthetic lethality in tumor cells producing 2HG: qHTS for the HT-1080-NT fibrosarcoma cell line; HT-1080-NT fibrosarcoma viability, CellTiter-Glo ATP luminescence, 48 h; 360,000 tested, 1.6% active; Potency, µM (doses to about 46.1 µM), without a hit: at the highest dose activity, negative = less viability, hits mostly cytotoxic; AID 686970, 2013;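 also: NT is the 2HG producing partner of a matched IDH1 knockdown line; potency is read from the fitted curve at half-maximal effect; 0% = DMSO-treated cells and -100% = media-only wells without cells; nearly all actives have a fitted effect of over 55% in size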
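HT-1080-NT fibrosarcoma cells (2HG-overproducing), 750 cells/well in RPMI with 5% FBS, dosed after 2 h and incubated 48 h at 37C. CellTiter-Glo luminescence normalized to DMSO and no-cell wells; concentration-response curves fitted and classed.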
HT1080 IDH1KD tx = qHTS for induction of synthetic lethality in tumor cells producing 2HG: qHTS for the HT-1080-IDH1KD cell line | HT-1080 IDH1 knockdown viability, ATP luminescence, 48 h | Potency, µM (top dose mostly 46.1 µM), inactives show at the highest dose activity, negative = toxicity, usual class: cytotoxic | 360,000 tested, 2% active | AID 686971, 2013;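 also: potency is read from the fitted curve at half-maximal effect; 0% = DMSO wells and -100% = cell-free medium wells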
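Knockdown cells (IDH1KD HT-1080) received compounds 2 h after plating at 750 cells/well and were kept 48 h at 37 °C in 5% FBS RPMI. A CellTiter-Glo luminescence read gave % activity for curve fitting.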
IL-1B inflam inh = qHTS for Inhibitors of Inflammasome Signaling: IL-1-beta AlphaLISA Primary Screen | THP-1 LPS/ATP IL-1B secretion, AlphaLISA, 16 h; active compounds read low | activity change, % at 57.5 µM | 360,000 tested, 4.7% active | AID 743279, 2014; in the data active = activity change below about -50%; inconclusive = mostly about -30% to -49%
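THP-1 cells pretreated 1 hr with compounds (up to 57.5 uM final), then stimulated with LPS (250 ng/mL final) plus ATP (1.25 mM final); secreted IL-1B measured by AlphaLISA after 16 hr, decreased signal indicating inhibition.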
DT40 TDP1 CPT = qHTS for Inhibitors of human tyrosyl-DNA phosphodiesterase 1 (TDP1): qHTS in cells in presence of CPT; chicken DT40 Tdp1-/-;hTDP1 cells + 20 nM CPT, ATP luminescence, 48 h; Potency, µM (highest dose often 46.2 µM), without a hit: at the top dose activity change, negative = growth inhibition, hits mostly inhibitors; 420,000 tested, 12% active; AID 686979, 2013; also: potency is read from the fitted curve at half-maximal effect; nearly all actives have a fitted effect of over 55% in size
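Chicken DT40 Tdp1-/- cells stably complemented with human TDP1 were seeded at 400 cells/well in medium containing 20 nM camptothecin, exposed to pin-transferred compounds, and grown at 37 °C for at least 48 hr. Viability was read as ATP luminescence.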
* hit, by the source's call; i = inactive; ? = inconclusive; . = no result given; [ ] = another dose, or the depositor's remark. The list is not random: actives were taken first. Their share in the collection is about 19%. Unless noted, calls follow the shape of the dose curve; as a rule, active = well fitted curve in the direction sought with a large enough effect; inconclusive = small, poorly fitted or top-dose-only effect, or another doubt; inactive = no such curve, though single readings can be large; an effect the other way counts as inactive or inconclusive. Unless noted, % is scaled to controls: 0 for no effect and ±100 for the full control effect.

SMILES | DT40 TDP1 no CPT | HT1080-NT tox | HT1080 IDH1KD tx | IL-1B inflam inh | DT40 TDP1 CPT
COc1cc(OC)c(-c2nc(-c3ccncc3)no2)cc1OC | 16.4µM* | 2.7% | 2.5% | . | ?
CCCC(=O)N1CCC1(C)C(=O)NS(=O)(=O)c1ccc(C)cc1 (configuration not stated) | 6.1% | -1.5% | -25.1% | -4.9 | -6.6%
C(#Cc1ccccc1)C[N+]1(CC#Cc2cccc3ccccc23)CCOCC1 | 4.61µM* | ? | ? | -84.4* | 6.51µM*
C/C(=N\NC(=O)c1c(C)nc2ccccn12)c1ccc(C(C)(C)C)cc1 | 11.6µM* | -24.8% | -26.5% | -0.6 | 18.4µM*
O=C(NCCc1ccccc1)C1CCN(c2ncccn2)CC1 | -1.3% | 4.4% | -8.9% | 5.0 | ?
Cc1cc(C)c(C)c(OCCOCCNCc2ccccc2)c1 | 18.4µM* | -16.6% | -10.4% | ? | ?
NC(=O)C1CCN(C(=O)c2cc3ccccc3cc2O)CC1 | -15.4% | -9.3% | -12.6% | 2.1 | -9.4%
COc1cccc(Cc2nc3ccccc3nc2SCC(=O)NCCc2ccccc2)c1 | 18.4µM* | . | . | . | 18.4µM*
Cc1cc(=O)c2c(o1)C(=O)c1occc1C2=O | 14.6µM* | -0.7% | -2.4% | 0.0 | 18.4µM*
COc1cc(N2Cc3ccccc3C2)ccc1C=O | ? | -1.0% | -1.8% | 12.7 | 19.0%
COc1ccc(CCN2CC(C(=O)Nc3ccc(S(C)(=O)=O)cc3)CC2=O)cc1OC (configuration not stated) | 17.6% | 4.8% | -0.3% | 9.9 | 0.1%
COc1ccc(OCCSc2nnc(C)n2-c2ccccc2)cc1 | 25.9µM* | -8.0% | -3.5% | -9.1 | 29.1µM*
Cc1ccc(C(=O)c2cn(Cc3ccccc3)c3ccccc3c2=O)cc1 | 20.6µM* | . | . | . | 23.1µM*
CCOc1ccccc1CNC(=O)C1CCN(Cc2cc3ccccc3n2Cc2ccccc2)CC1 | 16.4µM* | . | . | . | ?
O=C(NCCc1ccc(F)cc1)C1CCC(=O)N(CC2CCCCC2)C1 (configuration not stated) | -29.2% | -1.8% | 3.2% | 24.1 | -26.6%
COc1ccc(S(=O)(=O)N2CCCN(S(=O)(=O)c3ccc(OC)cc3C)CC2)c(C)c1 | ? | -23.4% | -12.3%[9.24 µM] | -21.3 | 23.1µM*
Cc1c(-c2ccccc2)nc2ccccc2c1C(=O)NCc1cccs1 | 16.4µM* | -5.4% | -4.0% | -5.8 | ?
Cc1onc(-c2c(F)cccc2Cl)c1C(=O)Nc1ccc(S(=O)(=O)N2CCOCC2)cc1 | ? | -1.4% | -9.0% | -6.9 | -24.6%
COc1cccc(C(=O)C2CCCN(CC3=Cc4cc(OC)ccc4OC3)C2)c1 (configuration not stated) | -23.7% | -0.2% | -23.2% | -89.3* | ?
CCCCNCC1C(Oc2ccc(Cl)cc2)C(=O)N1c1ccccc1C (configuration not stated) | 14.6µM* | ? | 23.1µM* | -195.5* | ?
CCN1C(=O)N[C@@H](c2cccc(C(F)(F)F)c2)C(C(=O)OC)=C1C | ? | 4.7% | 0.1% | 5.9 | 16.4µM*
COc1ccc(-n2nc(C(=O)O)c3ccccc3c2=O)cc1 | -27.8% | 2.9% | -8.1% | 5.2 | -20.7%
COc1ccc(CCN(C)C(=O)Cc2ccc(-c3ccccc3)cc2)cc1OC | 16.4µM* | ? | -27.9% | -54.8* | 18.4µM*
O=C(CCNC(=O)c1ccc(Cl)cc1)Nc1c(F)c(F)cc(F)c1F | -21.1% | -8.5% | -6.1% | -11.4 | -7.6%
Cc1ccc(S(=O)(=O)N2CCCCC2)cc1C(=O)NCCc1ccccc1 | ? | -2.0% | -1.2% | -13.4 | -6.6%
SMILES | DT40 TDP1 no CPT | HT1080-NT tox | HT1080 IDH1KD tx | IL-1B inflam inh | DT40 TDP1 CPT
CCCC(=O)NC(NC(=S)Nc1ccc(N=Nc2ccccc2)cc1)C(Cl)(Cl)Cl (configuration not stated) | 5.17µM* | ? | 18.4µM* | ? | 5.17µM*
O=C(CN1CCCC1)Nc1ccc(OCc2ccccc2)cc1 | ? | -4.1% | -7.1% | ? | -14.8%
O=C(Nc1ccccc1C1CC1)c1cccs1 | -16.5% | ? | 20.3% | -10.5 | -1.6%
O=C(Cc1ccccc1)NCC(=O)N1CCN(c2ccccc2)CC1 | 7.1% | 7.6% | -2.7% | i | -6.9%
O=C(CSCc1ccccc1)Nc1ccccc1C(=O)Nc1ccc(C(=O)O)cc1 | 0.3% | -2.1% | -3.5% | -5.1 | -22.9%
COc1cc2c(cc1Cl)/C(=C\CCN(C)C)c1ccccc1S2 | ? | ? | ? | -102.6* | 18.4µM*
CCN(CC)C(=O)c1cn(C)c2ccc(S(=O)(=O)N(CC)CC)cc2c1=O | 4.0% | 7.3% | 12.6% | 39.9 | 1.3%
COc1ccccc1NC(=O)c1sc2nc(C)c(C(=O)Nc3ccc(C)cc3C)c(-c3ccccc3Cl)c2c1N | -10.4% | . | . | . | 3.0%
CS(=O)(=O)N(Cc1ccccc1)c1ccc(C(=O)Nc2cccc(Cl)c2)cc1 | 14.6µM* | . | . | . | ?
COc1ccc(S(=O)(=O)N2CCCCCC2)cc1NC(=O)CN(C)Cc1ccc2c(c1)OCO2 | 20.6µM* | -17.2% | ? | 0.0 | ?
C(=C\c1ccnc2ccccc12)/c1ccc(N2CCNCC2)cc1 | 14.1µM* | . | . | . | ?
CCCCOc1ncnc2c1[nH]c1ccc(F)cc12 | 8.2µM* | ? | -5.2% | ? | 9.2µM*
CC(C)=CC[N+]1(C)CCCCC1 | -15.1% | 0.9% | 15.7% | 1.6 | -8.9%
O=C(CN1CCCC1)Nc1cc(C(F)(F)F)ccc1Cl | -4.3% | ? | 18.3% | 30.1 | 4.2%
CCn1c(CSc2nc(C)cc(C)n2)nnc1SCC(=O)Nc1nc(-c2ccccc2)cs1 | ? | -8.9% | -5.3% | 32.0 | 20.6µM*
S=c1[nH]ncn1-c1ccccn1 | -20.6% | -6.3% | -14.4% | 9.2 | -9.8%
COc1ccc(Cl)cc1NC(=O)CN(C)C1CCCCC1 | ? | -12.0% | -7.9% | -11.1 | ?

Screening data (PubChem BioAssay)
